Source: PubChem BioAssay (NMMLSC)
GRK2 inh: blocks RNA aptamer binding to human GRK2; P25098; bead flow cytometry, FAM-aptamer displacement from GRK2; inhibition of aptamer binding, % at 10 µM; 330,000 tested, 0.59% active; AID 488847;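 active = inhibition of aptamer binding above 40%, roughly 3 SD of noise, on plates passing a quality check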;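 note: median bead fluorescence of bound FAM aptamer so fluorescent compounds give negative values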
Target sequence (P25098 whole entry, looked up): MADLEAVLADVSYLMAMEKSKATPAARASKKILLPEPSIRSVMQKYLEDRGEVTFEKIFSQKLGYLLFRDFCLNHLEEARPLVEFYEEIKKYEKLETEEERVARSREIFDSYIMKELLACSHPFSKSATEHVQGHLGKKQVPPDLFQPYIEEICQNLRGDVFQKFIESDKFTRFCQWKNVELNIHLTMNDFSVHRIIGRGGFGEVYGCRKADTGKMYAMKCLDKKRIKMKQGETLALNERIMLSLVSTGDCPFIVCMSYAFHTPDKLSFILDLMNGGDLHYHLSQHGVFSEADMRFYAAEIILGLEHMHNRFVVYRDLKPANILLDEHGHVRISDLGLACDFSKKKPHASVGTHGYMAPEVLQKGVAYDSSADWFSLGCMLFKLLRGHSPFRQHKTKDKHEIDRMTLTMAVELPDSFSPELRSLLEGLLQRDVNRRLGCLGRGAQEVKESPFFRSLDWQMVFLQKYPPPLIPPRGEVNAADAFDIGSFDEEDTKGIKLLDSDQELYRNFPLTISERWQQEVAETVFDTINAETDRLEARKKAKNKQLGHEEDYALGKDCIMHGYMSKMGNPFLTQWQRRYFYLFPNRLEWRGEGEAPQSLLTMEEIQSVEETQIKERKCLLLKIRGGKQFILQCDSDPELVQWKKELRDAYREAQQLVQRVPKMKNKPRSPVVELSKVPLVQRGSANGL
MEKK2mut PB1 HTS: signal of MEK5 binding to mutant human MEKK2 PB1 domain | AID 1530 | percent response, % at 10 µM | bead flow cytometry, Alexa488-MEK5 binding to MEKK2 mutant | 290,000 tested, 0.35% active; in the data active = percent response above about 24%, passing the limit was not always enough
MEKK3 PB1 HTS: raises or lowers MEK5 binding to the human MEKK3 PB1 domain; Q99759; bead-based flow cytometry, Alexa488-MEK5 binding to MEKK3; actives lie on both sides; 0 = blocked by unlabeled MEK5, 100 = vehicle; binding response (% of control), % at 10 µM; 290,000 tested, 1.4% active; AID 1529;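 active = binding response more than 3 SD above or below the average of its plate-row segment, actives on both sides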;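 note: Alexa488 bead fluorescence after subtracting the streptavidin-only scavenger bead signal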
MEKK2 WT-MEK5: raises or lowers MEK5 binding to wildtype human MEKK2 PB1 domain. Q9Y2U5. bead flow cytometry, Alexa488-MEK5 binding to MEKK2 WT; actives lie on both sides. binding response (% of control), % at 10 µM. 290,000 tested, 1.1% active. AID 1531; in the data active = binding response below about 67% or above about 130%
MEKK2wt confirm: raises or lowers MEK5 binding to wildtype human MEKK2, retest; shares compounds with MEKK3 PB1 HTS; bead flow cytometry, Alexa488-MEK5 binding to MEKK2 WT; actives lie on both sides; binding response (% of control), % at 10 µM; 5,900 tested, 2.4% active; AID 1892; in the data active = binding response below about 16% or above about 210%; inactive = in between
MEKK2mut-MEK5: signal of MEK5 binding to mutant human MEKK2, retest. 5,900 tested, 2% active. bead flow cytometry, Alexa488-MEK5 binding to MEKK2 mutant. AID 1893. percent response, % at 10 µM. shares compounds with MEKK3 PB1 HTS; in the data active = percent response mostly above about 71%, no sharp cut-off; inactive = mostly below about 38%;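 note: higher means compound restores mutant binding toward wildtype level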
MEKK3 confirm: MEKK3-MEK5 PB1 inhibition, single concentration confirmation; shares compounds with MEKK3 PB1 HTS; bead flow cytometry, Alexa488-MEK5 binding to MEKK3; active compounds read low; binding response (% of control), % at 10 µM; 5,900 tested, 1.8% active;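 active = binding response below 72% of control, or above a set upper limit, though filed actives all read lower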;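 note: lower values mean stronger disruption of MEK5 binding to MEKK3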
Numbers stand for hits; - = inactive; . = no result shown; [ ] = remark or other dose. Most compounds without a hit are left out; they make up all but 2.5% or so of the library.

SMILES	GRK2 inh	MEKK2mut PB1 HTS	MEKK3 PB1 HTS	MEKK2 WT-MEK5	MEKK2wt confirm	MEKK2mut-MEK5	MEKK3 confirm
COc1ccc(CN2CCC(n3nccc3NC(=O)C3CCCC3)CC2)cc1	-	-	-	144	-	-	-
O=C(O)Cn1cc(/C=N/Nc2ccc([N+](=O)[O-])cn2)c2ccccc21	-	-	-	-	.	.	.
CCN(C(=O)c1ccco1)c1nnc(-c2ccc(OC)cc2)s1	-	-	66[inhibitor]	-	-	-	-
O=C(NNC(=O)c1cccs1)c1ccc(Cl)c(Cl)c1	-	-	149.0	-	-	-	-
C[C@]12C[C@H](O)[C@@H]3c4ccc(O)cc4CCC3[C@@H]1CCC2=O (stereo partly drawn)	-	-	-	-	.	.	.
CCOC(=O)NC(=O)/C(N=Nc1cc(C)cc(C)c1)=C(\C)O	-	-	-	-	.	.	.
O=C1NC(c2ccccc2)=N/C1=C/c1ccco1	-	-	138.0	-	-	-	-
Cc1ccc2[nH]c(=O)c(CN(Cc3cccs3)C(=S)NCc3ccco3)cc2c1	-	-	130.0	-	-	-	-
Cc1c(C(=O)OCC(=O)N2CCCC2)cccc1[N+](=O)[O-]	-	-	-	-	.	.	.
Oc1c(Br)cc(Cl)cc1C=Nc1ccc(N2CCOCC2)cc1	-	-	-	54.0[inhibitor]	-	-	-
Nc1ccc(-c2ccc(N)c(C(=O)O)c2)cc1C(=O)O	-	-	44.0[inhibitor]	46.0[inhibitor]	-	-	-
COCCCNC(=O)c1cn(-c2cccc(OC)c2)c(=O)c2ccccc12	-	-	-	-	.	.	.
O=C(NC(=S)N1CCOCC1)C12CCC3CC(CC(C3)C1)C2	-	-	134	-	-	-	-
COc1ccc([N+](=O)[O-])c(OC)c1C(=O)NC(=O)Nc1nc(C)cc(C)n1	-	-	-	-	.	.	.
C[C@H]1C=C(C(=O)NCc2nc3ccccc3[nH]2)O[C@@H](OCc2ccc(CO)cc2)C1	-	-	-	-	.	.	.
O=C(Cc1cccs1)NCCSc1c(-c2ccc(Cl)cc2)[nH]c2ccccc12	-	-	1.0[inhibitor]	2.0[inhibitor]	-	-	-
O=C(/C=C\c1ccc(-c2cccc([N+](=O)[O-])c2)o1)N1CCOCC1	-	-	-	-	.	.	.
CCOC(=O)N1CCN(C(=O)c2cccn3c(=O)c4c5c(sc4nc23)CCCC5)CC1	-	-	-	-	.	.	.
Cc1ccc(Cl)cc1N(CC(=O)NCc1ccc2c(c1)OCO2)S(C)(=O)=O	-	-	-	-	.	.	.
COc1cc(/C=N/NS(=O)(=O)c2ccc(C(C)(C)C)cc2)cc([N+](=O)[O-])c1O	-	-	-	48[inhibitor]	-	-	-
O=C(N/N=C\C=C\c1ccco1)c1cc(-c2ccc3ccccc3c2)n[nH]1	-	-	132	-	-	-	-
O=C(N/N=C/c1ccc([N+](=O)[O-])cc1)c1cnccn1	-	-	66[inhibitor]	-	-	-	-
COc1cc([N+](=O)[O-])ccc1NC(=O)CC1SC(=Nc2ccc(F)cc2)N(CCC2=CCCCC2)C1=O (stereo not drawn)	-	-	-	-	.	.	.
N#CC1=C(N)OC2=C(C(=O)CCC2)C12C(=O)N1CCCc3cccc2c31 (stereo not drawn)	-	-	-	-	.	.	.
O=S(=O)(Nc1ccc(N2CCOCC2)cc1)c1ccc(F)cc1	-	-	-	-	.	.	.
SMILES	GRK2 inh	MEKK2mut PB1 HTS	MEKK3 PB1 HTS	MEKK2 WT-MEK5	MEKK2wt confirm	MEKK2mut-MEK5	MEKK3 confirm
Cc1cc(C)c2cc3c(ccn3C3OC[C@H](O)[C@H](O)[C@H]3O)cc2n1 (stereo partly drawn)	-	-	-	6.0[inhibitor]	-	-	-
CCN(CC)CCNC(=O)c1cc2c(s1)-c1ccccc1SC2	-	25	-	146	-	-	-
O=C(CSc1nnc(-c2ccccc2)n1C1CCCCC1)N1CCCC1	-	-	74.0[inhibitor]	-	-	-	-
CCCc1n[nH]c(=S)n1Cc1ccco1	-	-	-	-	.	.	.
CCOC(=O)c1ccc(N2C(=O)CC(Sc3nc(C)cc(C)n3)C2=O)cc1 (stereo not drawn)	-	-	-	-	.	.	.
CN(C)c1ccc(/C=N/Nc2cccc(C(=O)O)c2)cc1	-	-	-	-	.	.	.
Cc1ccc(-c2noc(CCC(=O)NCc3ccccc3CN3CCOCC3)n2)cc1	-	.	.	.	.	.	.
Cc1ccc(C(C)C)c(OCC(=O)N/N=C/c2ccc(S(=O)(=O)O)o2)c1	-	-	130	-	-	-	-
COc1cc(/C=C(\NC(C)=O)C(=O)O)cc(OC)c1OC	-	-	-	-	.	.	.
C#CCOCCOCCOCCNc1nc(N2CCN(C(=O)C([C@@H](C)CC)n3cc(C(N)CC(C)C)nn3)CC2)nc(N2CCN(C(=O)[C@H](CCC(=O)O)n3cc(C(N)CC(C)C)nn3)CC2)n1 (stereo partly drawn)	.	-	-	-	.	.	.
N#CCCn1c(SCC(=O)NCCc2ccc(F)cc2)nc2ccccc21	-	-	-	-	.	.	.
C=CCNC(=S)NNc1nc2c(c(=O)[nH]1)C1(CCCC1)Cc1ccccc1-2	-	-	142	-	-	-	-
CCOC(=O)/C(C#N)=C/c1cc2ccc(C)cc2nc1Cl	.	-	57[inhibitor]	-	-	-	-
Cc1cccc(NC(=O)C2CCN(S(C)(=O)=O)CC2)c1C	-	-	-	-	.	.	.
COc1cc(C(=O)NCCC(=O)NCCN2CCCCCC2)cc(OC)c1OC	-	-	-	143	-	-	-
Cc1c(OC(C)C(=O)NCc2ccccn2)ccc2c3c(c(=O)oc12)CCCC3 (stereo not drawn)	-	-	-	-	.	.	.
CCN(CC)C(=O)CSc1nnc2c3ccccc3n(C)c2n1	-	-	-	-	.	.	.
CCOC(=O)c1c(C)[nH]c(O)c1C=Nc1ccc(C(F)(F)F)cc1	-	-	132	-	-	-	-
CCOC(=O)c1cc(C)n(CCc2ccccc2)c1C	-	-	-	-	.	.	.
COc1cccc(OC)c1-c1nn2c(-c3cc(-c4ccccc4)n[nH]3)nnc2s1	-	-	78.0[inhibitor]	-	-	-	48.0
Cc1ccc(C(=O)Nc2cccnc2)cc1S(=O)(=O)N1CCOCC1	-	-	129	-	-	-	-
Cc1cccc(C(=O)NC2CCN(C(=O)Nc3ccccc3C)CC2)c1	-	-	-	-	.	.	.
C[C@H]1C=CC(=O)O[C@H]1c1ccccc1	-	-	122	-	-	-	-
Cc1[nH]c2ccccc2c1C(=O)CN1CCCCC1CCO (stereo not drawn)	-	-	44[inhibitor]	-	-	-	-
CC(COC(=O)c1ccccc1)(COC(=O)c1ccccc1)/[N+]([O-])=C/c1ccccc1	-	-	-	-	.	.	.
CN(C)c1cc(NC(=O)CN2CCOCC2)c2ccccc2n1	-	-	-	-	.	.	.
COc1cc2c3nnc(-c4ccc(F)cc4)c-3cn(Cc3cccc(C)c3)c2cc1OC	-	48	-	167	-	-	-
COc1ccc(C(CCN2CCOCC2)c2c(OC)cc(OC)c3c(-c4ccccc4)cc(=O)oc23)cc1 (stereo not drawn)	-	.	.	.	.	.	.
CN(C)c1nc(Nc2ccc(F)cc2)nc(Oc2ccc(F)cc2)n1	-	-	-	-	.	.	.
Cc1ccc(-c2nn(-c3ccccn3)c(=O)c3ccccc23)cc1C	-	-	-	-	.	.	.
